Shown are actives, neighbours in structure and some others; about 6.9% of the full set was active somewhere.
JMJD2A Tudor inh = JMJD2A Tudor domain (human) inhibition; O75164; AlphaScreen JMJD2A-Tudor / H3K4me3 peptide binding; Potency, µM (titrated, usually from 114 µM), without a hit: at the highest dose activity change, negative = inhibition, actives largely listed as inhibitors; 390,000 compounds, 4.4% hits; also: % is scaled to controls: 0 for no effect and ±100 for the full control effect; nearly all actives have a fitted effect of over 50% in size
HP1b chromo inh = blocks HP1-beta chromodomain binding to methylated histone tails; 390,000 compounds, 0.56% hits; AlphaScreen HP1-beta / biotin-H3K9me3 peptide binding; Potency, µM (titrated, usually from 114 µM), for inactives: at the highest dose activity change, negative = inhibition, usual class: inhibitors; P83916; also: nearly all actives have a fitted effect of over 70% in size
Target sequence (P83916 whole entry, looked up): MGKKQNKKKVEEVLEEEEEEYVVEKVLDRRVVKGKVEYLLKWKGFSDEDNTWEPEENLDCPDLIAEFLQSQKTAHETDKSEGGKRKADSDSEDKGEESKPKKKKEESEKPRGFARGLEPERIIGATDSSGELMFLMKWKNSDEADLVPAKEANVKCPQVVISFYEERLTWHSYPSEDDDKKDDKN
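AlphaScreen: HP1-beta (50 nM) preformed 30 min with biotin-H3(1-18)K9me3 peptide (50 nM) in PBS pH 7.4, 0.01% Tween-20. Compound added for 30 min at RT, then streptavidin donor/nickel chelate acceptor beads (10 ug/mL) for 30 min.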
BAZ2B block = BAZ2B (human) inhibition | AlphaScreen BAZ2B-H3K14Ac peptide displacement | Potency, µM (series often up to 114 µM), for the others: at the highest dose activity change, negative = inhibition, actives largely listed as inhibitors | 360,000 compounds, 4.4% hits; also: % is scaled to controls: 0 for no effect and ±100 for the full control effect; nearly all actives have a fitted effect of over 60% in size
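BAZ2B (50 nM) with biotin-H3(5-23)K14Ac peptide (50 nM) in PBS pH 7.4, 0.01% Tween-20, preformed 30 min, then compound 30 min at room temperature; top concentration 110uM. AlphaScreen streptavidin donor/nickel chelate acceptor beads (10 ug/mL final), 20 min dark, signal read.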
VDR inh = blocks the human vitamin D receptor; P11473; Potency, µM, for the others: max response, negative = inhibition, hits mostly inhibitors; 400,000 compounds, 0.93% hits; VDR-SRC2-3 peptide fluorescence polarization, 2 h; AID 504847; also: % is scaled to controls: 0 for no effect and ±100 for the full control effect
Target sequence (P11473 whole entry, looked up): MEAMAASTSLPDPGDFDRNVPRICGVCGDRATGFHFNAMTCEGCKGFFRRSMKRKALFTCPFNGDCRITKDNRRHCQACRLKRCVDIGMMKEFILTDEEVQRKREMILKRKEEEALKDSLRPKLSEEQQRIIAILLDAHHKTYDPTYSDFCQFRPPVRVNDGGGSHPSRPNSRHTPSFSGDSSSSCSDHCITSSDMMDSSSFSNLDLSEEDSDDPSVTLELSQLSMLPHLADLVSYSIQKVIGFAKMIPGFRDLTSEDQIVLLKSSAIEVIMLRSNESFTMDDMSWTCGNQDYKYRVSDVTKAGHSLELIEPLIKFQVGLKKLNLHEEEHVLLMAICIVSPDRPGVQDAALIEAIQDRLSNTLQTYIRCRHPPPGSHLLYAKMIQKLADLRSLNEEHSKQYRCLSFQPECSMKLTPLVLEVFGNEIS
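After 23 nl compound addition and a short centrifugation, plates sat for 2 hours at ambient temperature; polarization of fluorescence then indicated loss of VDR binding to peptide SRC2-3.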
L3MBTL1 inh = L3MBTL1 (human) inhibition. Q9Y468. AlphaScreen L3MBTL1–H3K9me1 peptide binding. Potency, µM (titrated, usually from 57.1 µM), for inactives: at the highest dose activity, negative = inhibition, usual class: inhibitors. 230,000 compounds, 0.66% hits; also: % is scaled to controls: 0 for no effect and ±100 for the full control effect; nearly all actives have a fitted effect of over 60% in size
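AlphaScreen proximity signal between nickel-chelate acceptor and streptavidin donor beads (final 10 ug/mL) reports binding of 50 nM L3MBTL1 to 75 nM biotin-H3 K9me1 peptide; complex incubated with compounds 30 min at room temperature; cefsulodin titration as control.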
PLK1 PBD block = inhibitors of human PLK1 polo-box domain binding. Plk1 PBD binding of FITC phosphopeptide, fluorescence polarization. 360,000 compounds, 2.8% hits. P53350. Potency, µM, for the others: max response, negative = inhibition, hits mostly inhibitors; also: series mostly up to about 57 µM; % is scaled to controls: 0 for no effect and ±100 for the full control effect; nearly all actives have a fitted effect of over 65% in size
An asterisk follows results filed as active; ? = inconclusive; · = no result shown; [ ] = remark or other dose. Calls follow the shape of the dose curve; as a rule, active = well fitted curve in the direction sought with a large enough effect; inconclusive = small, poorly fitted or top-dose-only effect, or another doubt; inactive = no such curve, though single readings can be large; an effect the other way counts as inactive or inconclusive. Potency is read from the fitted curve at half-maximal effect.

SMILES | JMJD2A Tudor inh | HP1b chromo inh | BAZ2B block | VDR inh | L3MBTL1 inh | PLK1 PBD block
O=C(c1cccc([N+](=O)[O-])c1)N1CCN(CCc2ccncc2)CC1 | 2% | 37% | 3% | 10% | · | ·
C[C@@H]1CC[C@H]2[C@H](C)[C@H]3CC[C@H]4C5[C@@H](O)CC6=CC(=O)CC[C@]6(C)[C@H]5C[C@H]4C3C(=O)N2C1 (some centres undefined) | · | · | · | -7% | · | ·
Cc1nn(CC(=O)Nc2cc(F)ccc2F)c(=O)c2cccn12 | -4% | 39% | -15% | 20% | · | ·
O=C(O)C(Cc1ccccc1)N1C(=O)/C(=C/c2cccnc2)SC1=S (centres undefined) | 16µM* | -21% | -32% | ? | 8% | 0%
COc1cc(-c2nnc(NC(=O)c3ccco3)o2)cc(OC)c1OC | ? | 19% | 79µM* | 8% | -4% | -3%
Cc1ccc(NS(=O)(=O)c2ccc3[nH]c(=O)[nH]c3c2)cc1C | -14% | · | · | · | · | ·
Cc1ccc(-c2c(CN3CCN(c4cc(Cl)ccc4C)CC3)csc2C)cc1 | -23% | 31% | ? | 5% | · | ·
COc1cc(CNc2ccc(N3CCCCC3)cc2)ccc1OCC(=O)NC(C)(C)C | 45µM* | ? | 32µM* | 8% | ? | 0%
C=CCNc1nnc(Cc2ccc(C(C)C)cc2)c(=O)[nH]1 | 56µM* | -8% | ? | 1% | · | -17%
Cc1cc(Cl)nc(SCC(=O)c2ccccc2)n1 | 28% | 85% | 2% | 10% | 10% | 1%
c1ccc(Cc2nnc3sc(C4COc5ccccc5O4)nn23)cc1 (centres undefined) | -23% | -33% | 4% | ? | -12% | 15µM*
O=C(Nc1ccc(C(=O)O)cc1)/C(=C\C=C\c1ccccc1)NC(=O)c1ccccc1Br | -10% | 5% | ? | 7% | · | -8%
CCCSC1=C(C#N)C(c2cccs2)CC(=O)N1 (centres undefined) | -10% | -13% | -21% | -8% | -3% | 24µM*
Cc1ccccc1-n1nc(CO)c(C(=O)NCCc2ccccc2)n1 | -11% | 32% | 3% | -1% | · | ·
Oc1ccc(/C=N/n2c(-c3ccccc3)n[nH]c2=S)cc1Br | 8.9µM* | 9% | -34% | -6% | -6% | -5%
CCN(CC)C(=O)Cn1ncc2c([nH]c3ccc(C)cc32)c1=O | -12% | 14% | 12%[57.1 µM] | 13% | · | ·
COc1cccc(N2CC(NC(=O)COc3ccc4ccccc4c3)CC2=O)c1 (centres undefined) | -12% | 25% | -1% | 1% | · | ·
CCOC(=O)c1nc(C)[nH]c1C(=O)OCC | 18µM* | 7% | 79µM* | 5% | · | -5%
Cc1ccc(CSCC(=O)N(C)CC(=O)Nc2ccccc2C(F)(F)F)cc1 | 1% | 40% | 1% | ? | -3% | -5%
O=[N+]([O-])c1cccc(/C=N/N2CCN(Cc3ccccc3)CC2)c1 | ? | -13% | 25µM* | 5% | · | -2%
CN(C)S(=O)(=O)c1cccc(NC(=S)NNC(=O)c2cc3ccccc3cc2O)c1 | 40µM* | -27%[57 µM] | ? | -3% | -29% | 24µM*
Cc1cc(NC(=O)C(C)C)ncc1NC(=O)c1ccccn1 | -15% | -7% | 50µM* | -17% | 10% | 27µM*
O=C(O)c1n[nH]c2ccccc12 | 28µM* | -2% | -27% | 5% | 1% | -4%
O=c1oc2c(CN3CCOCC3)c(O)ccc2c2ccccc12 | -12% | 38% | 10%[57.1 µM] | 9% | 10% | -1%
O=C(N/N=C/c1sc2ccccc2c1O)c1ccccc1 | ? | -26% | ? | -10% | -11% | 56%
SMILES | JMJD2A Tudor inh | HP1b chromo inh | BAZ2B block | VDR inh | L3MBTL1 inh | PLK1 PBD block
CCOC(=O)CC1C(=O)NCCN1C(=S)Nc1ccccc1 (centres undefined) | 4% | 31% | 1% | 8% | -6% | -8%
CC(=O)Nc1ccc(SC[C@H](Cc2ccccc2)N2CCN(CCc3ccccc3)CCC2=O)cc1 | ? | 15% | -28% | ? | · | 12µM*
O=C(O)c1cccc(-n2c(O)c(C=C3N=c4ccccc4=N3)sc2=S)c1 | ? | -16% | -37% | -12% | -25% | -27%
CCN(c1ccccc1)S(=O)(=O)c1ccc(N2CCN(c3ccc(O)cc3)CC2)nc1 | 22µM* | 50µM* | · | -2% | ? | -2%
CC1(OC(=O)CCc2ccccc2)C(=O)C=C2C=C3CCCN3C=C2C1=O (centres undefined) | 56µM* | -9% | 56µM* | -8% | · | -26%
Cc1ccccc1C(=O)NC(=S)Nc1sc2c(c1C#N)CCC(C)C2 (centres undefined) | ? | -34% | ? | -12% | -11% | 19µM*
CCSC1=C(C#N)C(c2ccccc2C)CC(=O)N1 (centres undefined) | -5% | 42% | 1% | -5% | · | 2%
CSc1nnc(-c2ccccc2SC)o1 | -8%[11.4 µM] | 10% | 1% | -7% | -2% | 30µM*
COc1cccc(N2CCN(C(=O)c3cccc(NC(=O)C4=C(C)OCCS4)c3)CC2)c1 | · | · | · | · | · | -5%
CCOCCCn1c(=N)c(C(=O)NC2CCCCC2)cc2c(=O)n3ccccc3nc21 | -16% | 4% | 4% | -7% | · | ·
O=C(O)Cc1c[nH]c2ccccc12 | -30% | 1% | · | 14% | · | 3%
c1cnc2nc(CSc3ncn[nH]3)cn2c1 | -10% | 30% | 0% | -5% | 6% | -3%
O=C(CCC1N=C2c3ccccc3N=C(SCC(=O)NCc3ccco3)N2C1=O)NCc1ccco1 (centres undefined) | ? | 34% | 50µM* | -8% | · | ?
COc1ccccc1OCC(=O)Sc1ccc(C)cc1 | 121% | 186% | 170% | ? | -4% | 3µM*
COc1ccc(-c2csc3nc(-c4ccccc4C)oc(=O)c23)cc1OC | -2% | 28% | 4% | -21% | · | ·
Cc1ccc(S(=O)(=O)Cc2cc(F)c([N+](=O)[O-])cc2[N+](=O)[O-])cc1 | -33% | 19% | 56µM* | -8% | · | 2.4µM*
C=CCN(C(=O)CCC(=O)O)C1CC(=O)N(c2ccc(OCCC)cc2)C1=O (centres undefined) | -11%[11.4 µM] | -4% | -8% | -21% | -21%[11.4 µM] | 24µM*
CCN(CC)c1ccc(C2Nc3ccccc3-c3cc(C)nn32)cc1 (centres undefined) | 50µM* | ? | ? | -3% | · | ·
CC1CCN(C(=O)CN2c3ccc(Br)cc3-c3ccccc3S2(=O)=O)CC1 | -24% | 39% | -16% | 23% | · | ·
CCOC(=O)c1c(-c2ccc(C)c(C)c2)csc1NC(=O)C1CC=CCC1C(=O)O (centres undefined) | -16% | 14% | -6% | -16% | · | ?
COc1ccc(C)cc1NS(=O)(=O)c1c(C)nc2sc(C)cn2c1=O | -9% | 33% | ? | 0% | · | ·
COC(=O)/C=C/c1cccc(N(Cc2ccc(-c3ccc(N(C)C)cc3)cc2)C(=O)C2CCCCC2)c1 | · | · | · | 0% | · | ·
O=C(Nc1cccnc1)c1ccc2nc(-c3ccccc3)c(-c3ccccc3)nc2c1 | ? | 0% | ? | 3% | -22% | -14%
COc1cc(OC)cc(-c2nc3nc(C)c(CCC(=O)Nc4ccc(Cl)cc4)c(C)n3n2)c1 | -18% | 15% | -2% | -3% | · | ·
CCOc1ncccc1C(=O)OCC(=O)c1ccc(F)cc1 | 20µM* | 8% | 11% | ? | 18% | 17µM*

High-throughput results: PubChem BioAssay, National Center for Advancing Translational Sciences (NCATS)
